# Hit rate of the full screen: of about 52,000 compounds, about 4,300 (8.3%) were called active. No stated cut-off is given here; in the data, active means survival mostly below about 52% (no sharp cut-off); inactive means mostly above about 56%. Many of the other results were omitted from the sample, so actives are more common in it than they were.
# Test system: DeltatarO mutant
# Assay: S. aureus survival, RN4220 and DeltatarO strains – OD600, teichoic acid synthesis inhibitors, primary screen (AID 463173)
# Details: S. aureus RN4220 wild type/DeltatarO growth, OD600, 18 h, active compounds read low, concentration not given here
row,Compound,survival
1,Cc1cccc(Cn2cccc(C(=O)Nc3nc4ccccc4s3)c2=O)c1,122% (inactive)
2,CCc1cccc(NC(=O)CN2C(=O)CN=C(c3ccccc3F)c3cc(Cl)ccc32)c1,94% (inactive)
3,Cc1cccc(-n2c(-c3ccco3)nc3ccccc3c2=O)c1,94% (inactive)
4,Cc1cc(-n2c(/C=C/c3cccs3)nc3ccccc3c2=O)ccc1Br,104% (inactive)
5,N#Cc1cc2c(nc1SCC(=O)Nc1ccc(C(F)(F)F)cc1)C1CCN2CC1,8% (active)
6,O=c1c2ccccc2nc(/C=C\c2ccccc2F)n1-c1ccc(O)cc1,67% (inactive)
7,COc1cccc(-n2c(/C=C\c3ccc(Cl)cc3)nc3ccccc3c2=O)c1,30% (active)
8,O=C(Nc1nc2ccccc2s1)c1cccn(Cc2ccccc2)c1=O,83% (inactive)
9,O=C(COc1ccccc1)N1CCN(CC(O)COc2ccccc2)CC1 (stereo unspecified),68% (inactive)
10,Cc1cc(C)cc(OCC(=O)Nc2ccc(Cl)cc2C(=O)c2ccccc2)c1,82% (inactive)
11,CC1=CC(=O)C2=C(C)CC(O)C3C(C)C(=O)OC3C12 (stereo unspecified),100% (inactive)
12,Cc1ccc(Cn2cccc(C(=O)Nc3ccc4c(c3)OCO4)c2=O)cc1,75% (inactive)
13,CCC(C)N1CCN(Cc2cc(OC)c(OC)cc2OC)CC1 (stereo unspecified),108% (inactive)
14,Cc1ccc(NC(=O)N(Cc2ccc3c(c2)OCO3)C2CCN(Cc3ccccc3)CC2)cc1C,17% (active)
15,COc1ccc(C2(CN)CCOCC2)cc1,88% (inactive)
16,CCc1nc2ccccc2c(=O)n1-c1cccc(OC)c1,91% (inactive)
17,O=c1c2ccccc2nc(/C=C/c2ccccc2F)n1-c1cccc(O)c1,2% (active)
18,CCN(CC)C(=O)c1ccc(NC(=O)CCn2nc(-c3ccc(Cl)cc3)c3ccccc3c2=O)cc1,47% (active)
19,OC1(c2cccc(F)c2)CC2CCC(C1)N2Cc1nnnn1CCc1ccccc1 (stereo unspecified),85% (inactive)
20,Cc1ccccc1-n1c(/C=C/c2ccc(N(C)C)cc2)nc2ccccc2c1=O,8% (active)
21,COc1cccc(C2SCC(=O)Nc3c2c(C)nn3-c2ccc(C)c(Cl)c2)c1OC (stereo unspecified),55% (inactive)
22,O=C(Nc1ccc(Br)cc1C(=O)c1ccccc1Cl)c1ccccc1F,52% (inactive)
23,Cc1ccc(OCC(=O)N2CCN(CCc3ccncc3)CC2)cc1C,53% (inactive)
24,CCOc1ccc2nc(NC(=O)c3cccn(Cc4ccccc4)c3=O)sc2c1,94% (inactive)

row,Compound,survival
1,N#Cc1cc2c(nc1SCC(=O)Nc1ccc(F)c(Cl)c1)C1CCN2CC1,-2% (active)
2,O=C(CCc1nc(C2=CCN(Cc3cccc(Cl)c3)CC2)no1)Nc1ccccc1F,81% (inactive)
3,CCCC12CN3CC(CCC)(CN(C1)C3c1ccccn1)C2=O (stereo unspecified),84% (inactive)
4,O=C(COc1ccccc1[N+](=O)[O-])N1CCN(CCc2ccncc2)CC1,90% (inactive)
5,CCN1CCN(Cc2nnnn2C(C)(C)C)CC1,100% (inactive)
6,O=C1NC(=S)NC(=O)C1C1CCCCC1,74% (inactive)
7,Cc1ccc(-n2c(/C=C/c3ccc(Br)s3)nc3ccccc3c2=O)cc1,85% (inactive)
8,COc1ccc(CN2CCN(C(=O)COc3ccccc3)CC2)c(OC)c1,184% (inactive)
9,COc1cccc(-n2c(/C=C/c3cccc(C)c3)nc3ccccc3c2=O)c1,0% (active)
10,Cc1cc(OCC(=O)N2CCN(CCc3ccncc3)CC2)cc(C)c1Cl,57% (active)
11,CC(=O)c1ccc(NC(=O)c2sc3nc4c(cc3c2N)N2CCC4CC2)cc1,98% (inactive)
12,O=C(Nc1ccc2c(c1)OCCO2)c1cccn(Cc2cccc(F)c2)c1=O,84% (inactive)
13,COc1ccccc1CN1CCN(C(=O)COc2cccc(C)c2)CC1,162% (inactive)
14,COc1ccc(C=C2C(=O)NC(=S)NC2=O)cc1,96% (inactive)
15,CCCCC12CN3CC(C)(CN(C1)C3c1ccccn1)C2=O (stereo unspecified),79% (inactive)
16,CCCC1=Nc2cc(C(=O)NCCCN(CC)CC)ccc2Sc2ccccc21,138% (inactive)
17,O=c1c2ccccc2nc(/C=C/c2ccccc2)n1-c1ccccc1F,69% (inactive)
18,CC1CC(=O)C2CCCCC2N1 (stereo unspecified),84% (inactive)
19,O=C(Nc1ccc(Br)cc1C(=O)c1ccccc1Cl)c1ccc(Br)cc1,144% (inactive)
20,CN1C(=O)C(Cc2nc3ccccc3c(=O)n2-c2ccccc2)c2ccccc21 (stereo unspecified),85% (inactive)
21,CCN1CCN(C(=O)COc2ccc(S(=O)(=O)N(C)Cc3ccccc3)cc2)CC1,87% (inactive)
22,COc1ccccc1C1SCC(=O)Nc2c1c(C)nn2-c1cccc(C)c1 (stereo unspecified),-1% (active)
23,O=C1CC(=O)N(c2ccccc2)C(=O)N1c1ccccc1,90% (inactive)
24,CC(C)OC12Oc3ccccc3C=C1N1CCC2CC1 (stereo unspecified),80% (inactive)

row,Compound,survival
1,Cc1ccc(-n2c(/C=C/c3cccc(C(F)(F)F)c3)nc3ccccc3c2=O)cc1,72% (inactive)
2,CN1CCN(Cc2cn3ccccc3n2)CC1,104% (inactive)
3,CN(C)C(=O)Oc1cccc2cccnc12,76% (inactive)
4,COc1ccc(N=C2SCCCN2C)cc1,99% (inactive)
5,Cc1cccc(-c2nc(CN3C(=O)CN=C(c4ccccc4)c4ccccc43)c(C)o2)c1,-2% (active)
6,Cc1ccc(NC(=O)N(Cc2ccc3c(c2)OCO3)C2CCN(Cc3ccccc3)CC2)cc1F,87% (inactive)
7,O=C(CNC1CCCCC1)N1CCC2(CC1)OCCO2,116% (inactive)
8,Cc1cccc(CSc2nc3c(cc2C#N)CN(C)CC3)c1,101% (inactive)
9,Cc1ccc(Cl)cc1NC(=O)N(Cc1ccc2c(c1)OCO2)C1CCN(Cc2ccccc2)CC1,55% (inactive)
10,Cc1ccccc1-n1c(/C=C/c2c(C)[nH]c3ccccc23)nc2ccccc2c1=O,18% (active)
11,COc1ccc(-n2c(/C=C\c3ccccc3F)nc3ccccc3c2=O)c(OC)c1,89% (inactive)
12,Cc1ccc(OCC(=O)N2CCN(Cc3ccc(F)cc3)CC2)cc1,156% (inactive)
13,CCOC(=O)CC1=C(C(=O)OCC)C2(C(=O)N(C)c3ccccc32)C(C#N)=C(N)O1 (stereo unspecified),0% (active)
14,CCc1ccc(-n2nc(C)c3c2NC(=O)CSC3c2ccc(C(=O)OC)cc2)cc1 (stereo unspecified),64% (inactive)
15,O=C(COc1cc(Cl)ccc1Cl)Nc1ccc(Cl)cc1C(=O)c1ccccc1,69% (inactive)
16,O=S1(=O)N(Cc2ccccc2)CCCN1Cc1cccc(Cl)c1,71% (inactive)
17,O=c1c2ccccc2nc(/C=C\c2cccc(Br)c2)n1-c1ccc(O)cc1,100% (inactive)
18,c1cc(CN2CCNCC2)ccn1,105% (inactive)
19,COc1ccc(C(C(=O)NC2CCCCC2)N(CCN2CCOCC2)C(=O)Cc2c[nH]c3ccccc23)cc1OC (stereo unspecified),59% (inactive)
20,O=c1c2ccccc2nc(/C=C/c2cccc3ccccc23)n1-c1ccc(Cl)cc1,78% (inactive)
21,CC(C)c1ccc(OCC(=O)N2CCN(CCc3ccccn3)CC2)cc1,66% (inactive)
22,CC(C)C(=O)N1N=C(c2cccnc2)CC1(O)C(F)(F)F (stereo unspecified),66% (inactive)
23,O=C(CN1C(=O)CN=C(c2ccccc2)c2ccccc21)Nc1cccc(C(F)(F)F)c1,57% (inactive)
24,COc1ccc2c(c1OC)C(=O)OC2C1c2cc3c(cc2CCN1C)OCO3 (stereo unspecified),69% (inactive)

row,Compound,survival
1,Cn1c(=O)n(C)c2cc(CNCCc3ccccc3F)ccc21,68% (inactive)
2,O=C(Nc1ccc2c(c1)OCCO2)c1cccn(Cc2cccc([N+](=O)[O-])c2)c1=O,94% (inactive)
3,Cc1cccc(-n2c(/C=C\c3cccc(Br)c3)nc3ccccc3c2=O)c1,113% (inactive)
4,Cc1cc(N)n(C2CCN(C)CC2)n1,94% (inactive)
5,O=C(Nc1ccc(Cl)cc1C(=O)c1ccccc1)c1cc(Cl)cc(Cl)c1,150% (inactive)
6,CN1CCN(c2oc(-c3ccc(COc4ccccc4)o3)nc2C#N)CC1,41% (active)
7,CCCOc1ccc(C2SCC(=O)Nc3c2c(C)nn3-c2cccc(C)c2)cc1OC (stereo unspecified),41% (active)
8,CC1(C)CC(NC(=O)CN2CCCC2=O)CC(C)(C)N1,79% (inactive)
9,CCOc1ccccc1NC(=O)c1cccn(Cc2ccccc2C)c1=O,70% (inactive)
10,Cc1ccc(-n2c(/C=C\c3ccc(F)c(F)c3)nc3ccccc3c2=O)c(C)c1,98% (inactive)
11,O=C(Nc1ccc(F)c(Cl)c1)N(Cc1ccc2c(c1)OCO2)C1CCN(Cc2ccccc2)CC1,68% (inactive)
12,O=C(COc1ccc(Cl)cc1)Nc1ccc(Cl)cc1C(=O)c1ccccc1,83% (inactive)
13,CNC(=O)Oc1c(Cl)cc(Cl)cc1Cl,96% (inactive)
14,COc1ccccc1NC(=O)N(Cc1ccc2c(c1)OCO2)C1CCN(Cc2ccccc2)CC1,88% (inactive)
15,O=C(Nc1ccc(F)c([N+](=O)[O-])c1)c1cccn(Cc2ccccc2)c1=O,115% (inactive)
16,Cc1cccc(-n2c(/C=C/c3c(C)[nH]c4ccccc34)nc3ccccc3c2=O)c1,120% (inactive)
17,COc1ccc(OC)c(C(c2c(O)c3ccccc3oc2=O)c2c(C)n(C)n(-c3ccccc3)c2=O)c1 (stereo unspecified),56% (inactive)
18,Cc1c(C(c2ccc(Br)cc2)c2c(O)c3ccccc3oc2=O)c(=O)n(-c2ccccc2)n1C (stereo unspecified),49% (active)
19,COC(=O)c1ccccc1NC(=O)c1cccn(Cc2cccc(Cl)c2)c1=O,73% (inactive)
20,CCC(C(=O)Nc1ccccc1F)N1C(=O)CN=C(c2ccccc2)c2ccccc21 (stereo unspecified),84% (inactive)
21,Nc1c(C(=O)Nc2ccc(F)c(Cl)c2)sc2nc3c(cc12)N1CCC3CC1,65% (inactive)
22,COc1ccc(Br)cc1CN1CCN(C(=O)Cc2ccccc2)CC1,73% (inactive)
23,N#Cc1cc2c(nc1SCC(=O)Nc1cccc(F)c1)C1CCN2CC1,-4% (active)
24,O=C(Nc1ccc(Cl)cc1C(=O)c1ccccc1)c1ccccc1Br,24% (active)
